The source of these data is PubChem BioAssay.

SMILES strings stand for the structures. Activity calls are given as the source filed them. Unless noted, the rule behind the calls is not given here.

Test [1] deals with Wnt5a (protein binding on small-molecule microarray). As to the kind of experiment: Wnt5a binders on small-molecule microarray, primary screen, biophysical, 635/667 nm fluorescence (AID 1142).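 Note: fluorescence read at 667 nm with signal to noise per printed feature.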 The conditions noted are these: 635 nm fluorescence, higher = more signal.
Test [2] is described as follows: cell viability in Huh7 cells, primary screen, cytotoxicity control for HCV replication inhibitor project, CellTiter-Glo luminescence, basal, 48 h (AID 1143).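 Note: Huh7 hepatoma cells carrying a hepatitis C replication reporter with no stimulus; test concentration not given here.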 The conditions noted are these: Huh7 HCV replicon, higher = more signal, called active from +8 up or from −8 down.
Test [3] in a line: P. aeruginosa biofilm formation inhibitors, primary screen, PAO1 strain, BacTiter-Glo luminescence, LB-PBS (AID 1144). The conditions noted are these: 12 h, higher = more signal.
Test [4] in a line: CREB reporter modulators without forskolin, primary screen, cell-based, PC12, CRE-LacZ reporter, unstimulated (AID 1145). The conditions noted are these: no forskolin, luminescence, 4.5 h, higher = more signal, called active from +8 up or from −8 down.
Test [5] is described as follows: CREB reporter modulators under forskolin, primary screen, cell-based, PC12, CRE-LacZ reporter, forskolin-stimulated (AID 1146).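 Note: PC12 cells with 6xCRE LacZ reporter stimulated by forskolin 10 µM; beta-galactosidase reporter signal reflecting CREB driven transcription.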 The conditions noted are these: luminescence, 4.5 h, higher = more signal, called active from +8 up or from −8 down.
Test [6] has as its target Streptavidin (Streptomyces avidinii) (UniProt P22629). Description: streptavidin binders on small-molecule microarray, primary screen, artefact control for SMM compound annotation, biophysical, 635/667 nm fluorescence (AID 1147).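 Note: signal reflects streptavidin binding to arrayed compounds as a control protein.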 Particulars: streptavidin binding, higher = more signal.
Test [7] can be described thus: small-molecule binders of probe aInhba, primary screen, biochemical, small-molecule microarray, 635/667 nm fluorescence (AID 1148).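 Note: score merges 667nm spot fluorescence with signal-to-noise for antibody binding to printed compounds.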 Particulars: higher = more signal.
The target of test [8] is Torsin-1A (Homo sapiens) (UniProt O14656). As to the kind of experiment: torsin A binders from cell lysate, primary screen, small-molecule microarray, wild-type, 635/667 nm (AID 1149). Particulars: COS7 hTOR1A-WT lysate, 635 nm fluorescence, higher = more signal.
Chain of Torsin-1A (Homo sapiens) (O14656 whole entry, looked up): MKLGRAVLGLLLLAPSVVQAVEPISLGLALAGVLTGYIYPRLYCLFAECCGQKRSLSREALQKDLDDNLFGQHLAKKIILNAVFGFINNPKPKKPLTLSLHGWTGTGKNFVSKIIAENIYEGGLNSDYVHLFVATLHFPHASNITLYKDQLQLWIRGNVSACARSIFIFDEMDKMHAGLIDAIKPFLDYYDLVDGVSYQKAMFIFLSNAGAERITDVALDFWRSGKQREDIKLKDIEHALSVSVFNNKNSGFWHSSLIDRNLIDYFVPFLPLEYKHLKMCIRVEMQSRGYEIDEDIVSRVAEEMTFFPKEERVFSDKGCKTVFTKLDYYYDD
For test [9] the target is unchanged. As to the kind of experiment: small-molecule binders of mutant TOR1A in lysate, primary screen, cell lysate, small-molecule microarray, COS7 lysate, 635/667 nm fluorescence (AID 1150).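 Note: score pools 667 nm emission and signal to noise measuring lysate protein binding.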 The conditions noted are these: COS7 hTOR1A mutant lysate, 635 nm fluorescence, higher = more signal.
Test [10] concerns Sonic hedgehog protein (Shh). Description: small-molecule binders of Shh protein, primary screen, biochemical, small-molecule microarray, 635/667 nm fluorescence (AID 1151).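 Note: Shh protein binding to compounds spotted on small-molecule microarray slides; score combines spot fluorescence intensity with signal-to-noise across triplicate slides.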 Particulars: small-molecule microarray binding, 635 nm fluorescence; higher = more signal.
A short description of test [11]: E. coli DRC41 culture turbidity changes, primary screen, E. coli filamentation inducer project, strain DRC41, OD650, 48 h (AID 1152).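 Note: E. coli MC1000 strain DRC41 lacking acrAB efflux pump and sulA.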 Particulars: E. coli DRC41 (acrAB sulA), higher = more signal, called active from +8 up or from −8 down.
Test [12] in a line: small-molecule binders of probe aLefty1, primary screen, biochemical, small-molecule microarray, 635/667 nm fluorescence (AID 1153).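 Note: score merges spot fluorescence with signal-to-noise ratio from the scanned slide images.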 Particulars: higher = more signal.
Test [13] in a line: PSAC antagonists in infected red cells, primary screen, cell-based, P. falciparum Indochina, OD700, 1 h (AID 1154). Particulars: P. falciparum Indochina infected RBC osmotic lysis, higher = more signal, called active from +8 up or from −8 down.
Test [14] is described as follows: PSAC antagonists in infected red cells, primary screen, cell-based, P. falciparum Indochina, OD700, 2 h (AID 1155).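 Note: lysis reports solute entry through the parasite surface anion channel PSAC; channel blockers reduce lysis of infected cells.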 Particulars: P. falciparum Indochina infected erythrocytes, osmotic lysis OD700; higher = more signal, called active from +8 up or from −8 down.
The nature of test [15]: osmotic lysis modulators in infected erythrocytes, primary screen, PSAC antagonist project, cell-based, P. falciparum Indochina, OD700, 3 h (AID 1156). Particulars: higher = more signal, called active from +8 up or from −8 down.
Test [16] is described as follows: PSAC antagonists in infected red cells, primary screen, cell-based, P. falciparum Indochina, OD700, 18 h (AID 1157). Particulars: P. falciparum Indochina infected erythrocytes, osmotic lysis OD700, 18 h; higher = more signal, called active from +8 up or from −8 down.
The nature of test [17]: modulators of S6 phosphorylation in cells, primary screen, cell-based, A549, cytoblot, luminescence, serum-stimulated (AID 1158).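 Note: serum-stimulated A549 lung adenocarcinoma cells; signal is phosphorylated S6 detected by cytoblot immunostaining with HRP secondary.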 Particulars: A549 phospho-S6 cytoblot, 5 h, higher = more signal.
In test [18] the target is NADPH oxidase 2 (Homo sapiens) (UniProt P04839). As to the kind of experiment: NOX2-dependent H2O2 signal modulators, primary screen, NOX inhibitor project, cell-based, HEK293-NOX2, PMA-stimulated, Amplex Red fluorescence (AID 1159). Note: test concentration not given here. Particulars: 45 min, higher = more signal, called active from +8 up or from −8 down.
Chain of NADPH oxidase 2 (Homo sapiens) (P04839 whole entry, looked up): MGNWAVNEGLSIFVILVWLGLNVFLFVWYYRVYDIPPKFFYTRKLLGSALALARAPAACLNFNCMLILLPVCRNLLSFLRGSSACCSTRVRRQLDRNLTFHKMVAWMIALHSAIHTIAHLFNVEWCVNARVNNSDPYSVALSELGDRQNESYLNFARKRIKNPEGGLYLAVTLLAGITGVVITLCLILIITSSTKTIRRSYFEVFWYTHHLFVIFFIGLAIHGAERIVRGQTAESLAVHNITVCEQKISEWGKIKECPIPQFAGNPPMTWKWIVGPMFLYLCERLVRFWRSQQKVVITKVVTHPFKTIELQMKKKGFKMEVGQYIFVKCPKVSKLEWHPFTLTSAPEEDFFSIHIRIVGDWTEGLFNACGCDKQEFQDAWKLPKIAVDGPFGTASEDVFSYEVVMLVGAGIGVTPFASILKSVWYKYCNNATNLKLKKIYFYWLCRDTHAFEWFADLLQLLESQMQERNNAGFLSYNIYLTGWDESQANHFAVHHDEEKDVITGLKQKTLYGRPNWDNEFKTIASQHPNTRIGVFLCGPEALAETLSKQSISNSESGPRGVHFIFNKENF
In test [19] the target is NADPH oxidase 4 (Homo sapiens) (UniProt Q9NPH5). As to the kind of experiment: NOX4-dependent H2O2 signal modulators, primary screen, NOX inhibitor project, cell-based, HEK293-NOX4, tetracycline-induced, Amplex Red fluorescence (AID 1160). Particulars: 45 min, higher = more signal, called active from +8 up or from −8 down.
Chain of NADPH oxidase 4 (Homo sapiens) (Q9NPH5 whole entry, looked up): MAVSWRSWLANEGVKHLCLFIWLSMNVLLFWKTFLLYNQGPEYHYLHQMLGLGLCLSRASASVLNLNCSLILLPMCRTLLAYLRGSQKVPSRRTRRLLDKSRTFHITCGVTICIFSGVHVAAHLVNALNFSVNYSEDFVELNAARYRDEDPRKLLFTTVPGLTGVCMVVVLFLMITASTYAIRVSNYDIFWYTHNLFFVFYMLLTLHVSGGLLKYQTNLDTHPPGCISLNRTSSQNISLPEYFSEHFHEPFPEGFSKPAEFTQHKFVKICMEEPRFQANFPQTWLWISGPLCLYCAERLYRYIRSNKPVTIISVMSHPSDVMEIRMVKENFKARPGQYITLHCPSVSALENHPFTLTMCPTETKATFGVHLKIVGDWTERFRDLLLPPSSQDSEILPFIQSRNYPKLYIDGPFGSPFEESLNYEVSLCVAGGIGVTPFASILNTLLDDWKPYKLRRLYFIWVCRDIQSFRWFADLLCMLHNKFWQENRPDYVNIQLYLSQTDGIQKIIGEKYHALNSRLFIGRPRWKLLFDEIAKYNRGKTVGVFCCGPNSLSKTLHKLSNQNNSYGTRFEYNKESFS
Test [20] addresses NADPH oxidase 5 (Homo sapiens) (UniProt Q96PH1). Description: NOX5-dependent H2O2 signal modulators, primary screen, NOX inhibitor project, cell-based, HEK293-NOX5, Amplex Red fluorescence (AID 1161). The conditions noted are these: HEK293-NOX5, ionomycin, 45 min, higher = more signal.

Chain of NADPH oxidase 5 (Homo sapiens) (Q96PH1 whole entry, looked up): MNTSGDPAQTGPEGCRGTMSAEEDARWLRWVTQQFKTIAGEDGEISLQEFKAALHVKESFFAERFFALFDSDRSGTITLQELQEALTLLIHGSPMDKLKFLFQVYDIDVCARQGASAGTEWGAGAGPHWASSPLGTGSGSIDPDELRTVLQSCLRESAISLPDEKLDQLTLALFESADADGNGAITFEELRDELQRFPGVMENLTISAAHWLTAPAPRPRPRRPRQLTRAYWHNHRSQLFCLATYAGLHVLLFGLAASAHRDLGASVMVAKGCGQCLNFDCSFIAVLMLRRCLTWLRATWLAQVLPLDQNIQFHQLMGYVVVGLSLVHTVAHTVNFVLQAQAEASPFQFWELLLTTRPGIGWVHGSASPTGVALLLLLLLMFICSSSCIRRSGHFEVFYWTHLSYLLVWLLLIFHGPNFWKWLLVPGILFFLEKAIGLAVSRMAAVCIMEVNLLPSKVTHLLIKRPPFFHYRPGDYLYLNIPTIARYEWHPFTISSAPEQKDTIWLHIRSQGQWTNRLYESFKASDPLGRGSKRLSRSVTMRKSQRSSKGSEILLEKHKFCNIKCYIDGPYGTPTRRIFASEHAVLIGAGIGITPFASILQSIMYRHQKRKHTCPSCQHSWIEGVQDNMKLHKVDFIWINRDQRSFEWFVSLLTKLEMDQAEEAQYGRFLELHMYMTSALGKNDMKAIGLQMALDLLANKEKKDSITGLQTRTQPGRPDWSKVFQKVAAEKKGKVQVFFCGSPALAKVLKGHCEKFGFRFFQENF
Chain of Streptavidin (Streptomyces avidinii) (P22629 whole entry, looked up): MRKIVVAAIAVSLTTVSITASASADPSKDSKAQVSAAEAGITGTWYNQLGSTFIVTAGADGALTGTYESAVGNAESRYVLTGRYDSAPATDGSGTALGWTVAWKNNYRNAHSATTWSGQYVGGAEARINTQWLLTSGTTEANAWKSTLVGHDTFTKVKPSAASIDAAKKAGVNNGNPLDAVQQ

For `CC(C)[Si]1(C(C)C)OCc2cc(-c3ccc(-c4ccc(Cl)c(Cl)c4)o3)nc(-c3ccccc3)c21`, the composite z-score in [1] is -0.345; in test [6] it was -0.832; in [7] it was -0.295; in test [8], -0.193; in [9], -1.15; in test [10] it was -0.128. Moreover, in test [12], the composite z-score is -0.0501. The z-score was -0.243 (inactive) in [2]; -0.543 (inactive) in [3]; 0.484 (inactive) in test [4]; -0.272 (inactive) in test [5]; -0.618 (inactive) in test [11]; 1.01 (inactive) in test [13]. For the same compound, the z-score in test [14] is 0.394 (inactive); in test [15], 0.6 (inactive); in [16], 0.138 (inactive); in test [17], -0.106; in test [18], 0.237 (inactive); in test [19] it was -1.35 (inactive). In test [20], the z-score amounted to 0.701.

Turning to `CCCC=C(CCC)[C@@H](NC(=O)c1cccs1)c1ccc(C(=O)OC)cc1`, the composite z-score in test [1] was 0.535; in test [6] it was 0.373; in test [7], 0.375; in test [8], 0.657; in test [9], 0.183; in [10] it was -0.83. In test [12], this compound displayed a composite z-score of 0.911. The z-score in test [2] was -0.268 (inactive); in test [3], -0.473 (inactive); in test [4] it was -0.951 (inactive); in test [5] it was 0.158 (inactive); in test [11] it was -1.24 (inactive); in test [13] it was -1.3 (inactive). Moreover, the z-score is -0.864 (inactive) in test [14]; -1.72 (inactive) in test [15]; -1.27 (inactive) in test [16]; 1.28 in test [17]; 0.0754 (inactive) in test [18]; 1.74 (inactive) in [19]. In test [20], this compound yielded a z-score of 2.06.

As to `C=C[C@@H](CO)N(Cc1ccc(OC)cc1)S(=O)(=O)c1ccc(Br)cc1`, the composite z-score in [1] is -0.0447; in test [6], 0.396; in test [7], -0.154; in [8] it was 1.16; in [9], 1.13; in test [10] it was -0.0145. This compound also displayed a composite z-score in [12] of -0.639. Besides, the z-score in test [2] was -3.07 (inactive); in test [3], -0.445 (inactive); in test [4], -0.104 (inactive); in test [5], -0.895 (inactive); in test [11], 1.77 (inactive); in test [13], 2.48 (inactive). Besides, the z-score was -0.457 (inactive) in test [14]; -1.21 (inactive) in test [15]; -1.1 (inactive) in test [16]; 1.66 in test [17]; -1.84 (inactive) in test [18]; 0.114 (inactive) in test [19]. This compound returned a z-score in [20] of -1.26.

As for `COc1cc(C(O)C2C=CC3C(=O)N(C)C(=O)C3N2Nc2ccccc2)cc(OC)c1OC` (stereo not given), the composite z-score in test [1] is 0.238; in test [6], 1.06; in [7] it was 0.813; in [8], 0.892; in test [9], 1.17; in [10], -0.153. The compound also returned a composite z-score in [12] of 0.923. Also, the z-score was 0.338 (inactive) in test [2]; -0.426 (inactive) in [3]; 0.246 (inactive) in test [4]; -0.944 (inactive) in test [5]; -0.283 (inactive) in [11]; 1.28 (inactive) in [13]. For the same compound, the z-score in test [14] was 1.01 (inactive); in [15] it was 0.508 (inactive); in test [16], 1.07 (inactive); in test [17] it was -0.802; in [18], -1.41 (inactive); in test [19], -2.12 (inactive). In [20], this compound showed a z-score of -2.14.
